Inconclusive results are not listed. The source made the active and inactive calls. Unless noted, calls follow the shape of the dose curve; as a rule, active = well fitted curve in the direction sought with a large enough effect in the repeat runs; inconclusive = weak or mixed curves; inactive = no such curve, though single readings can be large; an effect the other way counts as inactive or inconclusive.
Tests used:
[1] = qHTS assay to identify small molecule agonists of the RXR signaling pathway - cell viability counter screen (AID 1159529);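 also: HEK 293T cells carrying an RXR-alpha UAS beta-lactamase reporter; series mostly up to about 77 µM; nearly all actives have a fitted effect of over 50% in size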
How it was run: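 RXR-alpha-UAS-bla HEK 293T cells in medium with 2% charcoal-stripped FBS were preincubated 5 hr, then exposed to compounds for 16 hr at 37 C. Viability was read as CellTiter-Glo luminescence after 30 min at room temperature.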

[2] = qHTS assay to identify small molecule antagonists of the retinoid acid receptor (RAR) signaling pathway - cell viability counter screen (AID 1159551); also: nearly all actives have a fitted effect of over 35% in size
How it was run: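 C3RL4 RARE-luciferase cells, 1,000/well, incubated overnight, then dosed with compound plus 1 uM retinol (final). After 6 hr at 37 C, viability read by CellTiter-Glo ATP luminescence following 30 min at room temperature.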

[3] = qHTS assay to identify small molecule antagonists of the retinoic acid receptor (RAR) signaling pathway (AID 1159552; also: nearly all actives have a fitted effect of over 50% in size)
How it was run: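 RARE-luc C3RL4 cells; cpds + 1 uM (final) retinol, 6 hr, 37 C/5% CO2; luciferase reagent, 30 min RT, luminescence readout. Inhibitors of retinol-driven signal scored.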

[4] = qHTS assay to identify small molecule agonists of the retinoic acid receptor (RAR) signaling pathway (AID 1159553)
How it was run: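 C3RL4 RARE-luciferase cells were seeded at 1,000/well and grown overnight at 37 C, then exposed to compounds for 6 hr at 37 C, 5% CO2. Luciferase reagent was added and luminescence was read after 30 min at room temperature.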

[5] = qHTS assay to identify small molecule antagonists of the estrogen related receptor (ERR) signaling pathway from Tox21 library - cell viability counter screen (AID 1224834); also: nearly all actives have a fitted effect of over 30% in size
How it was run: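 ERR reporter cells, 2,000 per well, rested 6 h, then exposed to compound in DMSO for 17.5 hours at 37 C. Viability read as fluorescence after 30 min with CellTiter-Fluor.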

[6] = target: Luciferin 4-monooxygenase (Photinus pyralis) (UniProt P08659); test: qHTS assay to identify small molecule inhibitors of firefly luciferase (AID 1224835); also: series mostly up to about 120 µM; nearly all actives have a fitted effect of over 25% in size
Luciferin 4-monooxygenase (Photinus pyralis), sequence (P08659 whole entry, looked up): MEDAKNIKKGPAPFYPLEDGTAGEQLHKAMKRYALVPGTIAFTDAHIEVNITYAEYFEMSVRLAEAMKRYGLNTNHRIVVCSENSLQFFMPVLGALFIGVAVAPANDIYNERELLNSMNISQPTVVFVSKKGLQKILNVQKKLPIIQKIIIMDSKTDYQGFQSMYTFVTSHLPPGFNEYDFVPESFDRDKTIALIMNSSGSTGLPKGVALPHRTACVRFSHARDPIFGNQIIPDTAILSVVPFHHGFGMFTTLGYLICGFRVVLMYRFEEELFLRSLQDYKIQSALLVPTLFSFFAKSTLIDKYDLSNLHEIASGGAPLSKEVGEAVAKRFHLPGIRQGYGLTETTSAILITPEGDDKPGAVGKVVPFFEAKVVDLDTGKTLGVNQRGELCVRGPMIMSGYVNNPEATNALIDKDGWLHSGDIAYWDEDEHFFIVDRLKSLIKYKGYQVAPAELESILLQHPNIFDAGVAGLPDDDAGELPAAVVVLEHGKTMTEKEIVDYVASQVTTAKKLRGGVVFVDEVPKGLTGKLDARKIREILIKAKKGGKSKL
How it was run: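 Quantitative HTS format; KM concentrations of both substrates. Purified P. pyralis FLuc activity quantified from luminescence images.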

[7] = qHTS assay to identify small molecule agonists of the constitutive androstane receptor (CAR) signaling pathway - cell viability counter screen (AID 1224836); also: series mostly up to about 92 µM; nearly all actives have a fitted effect of over 45% in size
How it was run: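 HepG2 cells stably carrying hCAR and a CYP2B6-2.2kb reporter were plated 4 h, then given compounds at 15 concentrations plus PK11195 (final 0.75 uM). After 23 h at 37 C, viability was read by CellTiter-Fluor fluorescence.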

[8] = qHTS assay to identify small molecule antagonists of the constitutive androstane receptor (CAR) signaling pathway - cell viability counter screen (AID 1224837); also: series mostly up to about 92 µM; nearly all actives have a fitted effect of over 45% in size
How it was run: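 HepG2 cells stably carrying hCAR and CYP2B6-2.2kb reporter, stimulated with 50 nM CITCO and compounds at 15 concentrations for 23 h at 37 C. Viability measured by CellTiter-Fluor fluorescence.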

[9] = target: Nuclear receptor subfamily 1 group I member 3 (Homo sapiens) (UniProt Q14994); test: qHTS assay to identify small molecule antagonists of the constitutive androstane receptor (CAR) signaling pathway (AID 1224838); also: nearly all actives have a fitted effect of over 40% in size
Nuclear receptor subfamily 1 group I member 3 (Homo sapiens), sequence (Q14994 whole entry, looked up): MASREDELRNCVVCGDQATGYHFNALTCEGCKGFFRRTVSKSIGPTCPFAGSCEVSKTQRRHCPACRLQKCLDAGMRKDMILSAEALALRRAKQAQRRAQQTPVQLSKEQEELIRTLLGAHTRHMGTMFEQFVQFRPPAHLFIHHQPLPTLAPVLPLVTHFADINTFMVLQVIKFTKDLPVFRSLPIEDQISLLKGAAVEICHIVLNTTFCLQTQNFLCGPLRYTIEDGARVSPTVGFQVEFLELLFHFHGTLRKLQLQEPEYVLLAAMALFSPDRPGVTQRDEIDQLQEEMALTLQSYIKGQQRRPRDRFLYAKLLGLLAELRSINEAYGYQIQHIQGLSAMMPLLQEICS
How it was run: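 HepG2 cells stably carrying hCAR and a CYP2B6-2.2kb luciferase reporter, seeded 4 hrs before compound (15 concentrations). Stimulated with 50 nM CITCO for 24 hr at 37 C. ONE-Glo luminescence read after 30 min at room temperature.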

[10] = target: Nuclear receptor subfamily 1 group I member 3 (Homo sapiens) (UniProt Q14994); test: qHTS assay to identify small molecule agonists of the constitutive androstane receptor (CAR) signaling pathway (AID 1224839); also: series mostly up to about 92 µM; nearly all actives have a fitted effect of over 15% in size
How it was run: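 HepG2 cells stably expressing hCAR and a CYP2B6-2.2kb luciferase reporter were treated with compounds at 15 concentrations plus 0.75 uM PK11195 (final) for 24 h at 37 C; luminescence was read after ONE-Glo addition.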

[11] = qHTS assay to identify small molecule antagonists of the estrogen related receptor signaling pathway with the pleiotropic PPARgamma coactivator (PGC) from Tox21 10K library - cell viability counter screen (AID 1224840; active = well fitted cell-killing curve with a large enough effect in the repeat runs, not every such curve was filed as active; also: nearly all actives have a fitted effect of over 40% in size)
How it was run: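 PGC/ERR cells (2,000/well) plated 6 h, then compound-treated for 17.5 h at 37 C. Viability measured by CellTiter-Fluor fluorescence after 30 min at 37 C, multiplexed with the pathway assay.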

[12] = target: Thyrotropin receptor (Homo sapiens) (UniProt P16473); test: qHTS assay to identify small molecule agonists of the thyroid stimulating hormone receptor (TSHR) signaling pathway (AID 1224843; calls by dose curve; also: nearly all actives have a fitted effect of over 45% in size)
Thyrotropin receptor (Homo sapiens), sequence (P16473 whole entry, looked up): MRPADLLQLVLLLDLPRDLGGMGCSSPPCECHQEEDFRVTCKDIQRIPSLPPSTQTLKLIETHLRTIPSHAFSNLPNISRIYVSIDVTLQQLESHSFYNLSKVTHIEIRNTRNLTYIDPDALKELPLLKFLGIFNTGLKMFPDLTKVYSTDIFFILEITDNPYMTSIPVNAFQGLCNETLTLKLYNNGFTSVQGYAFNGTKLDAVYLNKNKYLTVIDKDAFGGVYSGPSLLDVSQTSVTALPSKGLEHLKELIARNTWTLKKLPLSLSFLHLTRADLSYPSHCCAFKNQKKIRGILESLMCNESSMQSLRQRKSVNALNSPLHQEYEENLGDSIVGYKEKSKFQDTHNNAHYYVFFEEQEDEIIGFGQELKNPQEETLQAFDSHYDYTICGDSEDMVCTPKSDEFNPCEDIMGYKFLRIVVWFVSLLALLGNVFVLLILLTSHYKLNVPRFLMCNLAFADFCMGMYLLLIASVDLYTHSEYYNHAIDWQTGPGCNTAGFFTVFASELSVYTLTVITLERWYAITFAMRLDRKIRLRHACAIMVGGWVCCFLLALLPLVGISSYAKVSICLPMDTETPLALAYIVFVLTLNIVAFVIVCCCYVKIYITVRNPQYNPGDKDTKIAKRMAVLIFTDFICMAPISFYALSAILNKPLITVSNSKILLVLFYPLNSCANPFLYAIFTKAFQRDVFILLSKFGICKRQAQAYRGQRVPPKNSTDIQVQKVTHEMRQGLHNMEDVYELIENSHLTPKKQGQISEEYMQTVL
How it was run: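 TSHR-expressing HEK293 cells (800 per well) were exposed to compounds for 30 min at room temperature. cAMP was then detected by HTRF competition with cAMP-d2 and anti-cAMP cryptate, read after 1 h at room temperature. Fifteen concentrations, triplicate.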

[13] = qHTS assay to identify small molecule antagonists of the estrogen related receptor signaling pathway with the pleiotropic PPARgamma coactivator (PGC) from Tox21 10K library (AID 1224841; call rule not given here; also: series mostly up to about 92 µM; actives are mostly falling curves and most rising ones were filed inactive; nearly all actives have a fitted effect of over 50% in size)
How it was run: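 PGC/ERR cell line, 2,000 cells/well, pre-incubated 6 hours at 37 C, then exposed to compounds for 18 hours at 37 C; luciferase read with One-Glo luminescence after 30 min at room temperature.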

[14] = qHTS assay to identify small molecule agonists of the estrogen related receptor signaling pathway with the pleiotropic PPARgamma coactivator (PGC) from Tox21 10K library (AID 1224842); also: nearly all actives have a fitted effect of over 15% in size
How it was run: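 PGC/ERR reporter cells (NTP line) were seeded 2,000 per well, rested 6 h at 37 C/5% CO2, then pin-dosed with compounds in DMSO for 18 h at 37 C; luciferase read by One-Glo luminescence after 30 min at room temperature.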
% is scaled to controls: 0 for no effect and ±100 for the full control effect.

CN1C(=O)COc2c(C(=O)NC3CN4CCC3CC4)cc(Cl)cc21 (stereo not given)
inactive: Potency [1] | Potency [2] | Potency [3] | Potency [4] | Potency [5] | Potency [6] | Potency [7] | Potency [8] | Potency [9] | Potency [10] | Potency [11] | Potency [12]

C1CN2CCC1CC2
inactive: Potency [1] | Potency [2] | Potency [3] | Potency [4] | Potency [5] | Potency [6] | Potency [7] | Potency [8] | Potency [9] | Potency [10] | Potency [11] | Potency [12]

O=C(O)C(Br)(Br)Br
inactive: Potency [1] | Potency [2] | Potency [3] | Potency [4] | Potency [5] | Potency [6] | Potency [7] | Potency [8] | Potency [9] | Potency [10] | Potency [13] | Potency [14] | Potency [12]

CCN[C@@H](C)Cc1cccc(C(F)(F)F)c1
inactive: Potency [1] | Potency [2] | Potency [3] | Potency [4] | Potency [5] | Potency [6] | Potency [7] | Potency [8] | Potency [9] | Potency [10] | Potency [11] | Potency [12]

ClCCCCCCCl
inactive: Potency [1] | Potency [2] | Potency [3] | Potency [4] | Potency [5] | Potency [6] | Potency [7] | Potency [8] | Potency [9] | Potency [10] | Potency [11] | Potency [12]

C/C=C/CC#N
inactive: Potency [1] | Potency [2] | Potency [3] | Potency [4] | Potency [5] | Potency [6] | Potency [7] | Potency [8] | Potency [9] | Potency [10] | Potency [11] | Potency [12]

O=C(Cl)C(Cl)Cl
inactive: Potency [1] | Potency [2] | Potency [3] | Potency [4] | Potency [5] | Potency [6] | Potency [7] | Potency [8] | Potency [9] | Potency [10] | Potency [12]

N=C(N)[Se]
inactive: Potency [1] | Potency [2] | Potency [3] | Potency [4] | Potency [5] | Potency [6] | Potency [7] | Potency [8] | Potency [9] | Potency [10] | Potency [11] | Potency [12]

CCN(CCO)CCO
inactive: Potency [1] | Potency [2] | Potency [3] | Potency [4] | Potency [5] | Potency [6] | Potency [7] | Potency [8] | Potency [9] | Potency [10] | Potency [11] | Potency [12]

C=C1C[C@@H]2[C@H](CC[C@]3(C)C(=O)CC[C@@H]23)[C@@]2(C)C=CC(=O)C=C12
inactive: Potency [1] | Potency [2] | Potency [3] | Potency [4] | Potency [5] | Potency [6] | Potency [7] | Potency [8] | Potency [9] | Potency [11] | Potency [13] | Potency [14] | Potency [12]

CCNc1nc(Cl)nc(NC(C)(C)C)n1
inactive: Potency [1] | Potency [2] | Potency [3] | Potency [4] | Potency [5] | Potency [6] | Potency [7] | Potency [8] | Potency [9] | Potency [11]

CNC(=O)NC(O)C(Cl)(Cl)Cl (stereo not given)
inactive: Potency [1] | Potency [2] | Potency [3] | Potency [4] | Potency [5] | Potency [6] | Potency [7] | Potency [8] | Potency [9] | Potency [10] | Potency [12]

CC1N=C(N)OC1c1ccccc1 (stereo not given)
inactive: Potency [1] | Potency [2] | Potency [3] | Potency [4] | Potency [5] | Potency [6] | Potency [7] | Potency [8] | Potency [9] | Potency [10] | Potency [11] | Potency [12]

CCCCCCCCBr
inactive: Potency [1] | Potency [2] | Potency [3] | Potency [4] | Potency [5] | Potency [6] | Potency [7] | Potency [8] | Potency [9] | Potency [10] | Potency [11] | Potency [12]

O=c1[nH]c2ccccc2o1
inactive: Potency [1] | Potency [2] | Potency [3] | Potency [4] | Potency [5] | Potency [6] | Potency [7] | Potency [8] | Potency [9] | Potency [10] | Potency [14] | Potency [12]

CS(=O)(=O)Cl
inactive: Potency [1] | Potency [2] | Potency [3] | Potency [4] | Potency [5] | Potency [6] | Potency [7] | Potency [8] | Potency [9] | Potency [10] | Potency [11] | Potency [12]

Cc1cc(OC(=O)N(C)C)nn1C(=O)N(C)C
inactive: Potency [1] | Potency [2] | Potency [3] | Potency [4] | Potency [5] | Potency [6] | Potency [7] | Potency [8] | Potency [9] | Potency [10] | Potency [12]

C=CCC1(C(C)CC)C(=O)NC(=O)NC1=O (stereo not given)
inactive: Potency [1] | Potency [2] | Potency [3] | Potency [4] | Potency [5] | Potency [6] | Potency [7] | Potency [8] | Potency [9] | Potency [10] | Potency [12]

[O-][Br+2]([O-])O
inactive: Potency [1] | Potency [2] | Potency [3] | Potency [4] | Potency [5] | Potency [6] | Potency [7] | Potency [8] | Potency [9] | Potency [10] | Potency [11] | Potency [12]

C=CC=O
inactive: Potency [1] | Potency [2] | Potency [3] | Potency [4] | Potency [5] | Potency [6] | Potency [7] | Potency [8] | Potency [9] | Potency [10] | Potency [11] | Potency [12]

CC(O)CCl (stereo not given)
inactive: Potency [1] | Potency [2] | Potency [3] | Potency [4] | Potency [5] | Potency [6] | Potency [7] | Potency [8] | Potency [9] | Potency [10] | Potency [12]

O=C(Cl)C(Cl)(Cl)Cl
inactive: Potency [1] | Potency [2] | Potency [3] | Potency [4] | Potency [5] | Potency [6] | Potency [7] | Potency [8] | Potency [9] | Potency [10] | Potency [11] | Potency [12]

CCCCCCC(=O)CCCCCC/C=C/C[C@@H](O)[C@H](O)[C@@](N)(CO)C(=O)O
inactive: activity change, negative = cytotoxicity [1] 2.42% [at 15.8 µM] | activity change, negative = cytotoxicity [2] 2.99% [at 19 µM] | activity, negative = inhibition [3] 6.01% [at 19 µM] | Potency [4] | viability change, negative = cytotoxic [5] 6.53% [at 19 µM] | activity change, negative = inhibition [6] -3.87% [at 23.6 µM] | viability change, negative = cytotoxic [7] 6.33% [at 19 µM] | activity change, negative = cytotoxicity [8] -0.0318% [at 19 µM] | activity, negative = inhibition [9] -1.56% [at 19 µM] | activation [10] -1.84% [at 19 µM] | activation [12] -1.25% [at 19 µM]
